Values joined by “and” are separate entries in the source; they are usually repeats but may differ in a detail not shown here. Equal entries are not always repeated. Results filed as inconclusive are left out. A call without a number means that no potency is given here. Active and inactive are the calls of the source. The call rests on the fitted dose curve.
Potency means the concentration at half of the fitted maximal effect.

The experiment can be described thus: qHTS assay for small molecules that induce genotoxicity in human embryonic kidney cells expressing luciferase-tagged ATAD5 - cell viability (AID 651634). Further: nearly all actives have a fitted effect of over 25% in size. The note with it: HEK293T ATAD5-luc cells viability, CellTiter-Fluor, 15.5 h; series mostly up to 83.3 µM. From the text: National Center for Advancing Translational Sciences [NCATS]
NIH Chemical Genomics Center [NCGC]
U.S. Environmental Protection Agency [EPA]
National Institutes of Environmental Health Sciences [NIEHS]
National Toxicology Program [NTP]
U.S. Food and Drug Administration [FDA]
Enhanced Level of Genome Instability Gene 1 (ELG1; human ATAD5) protein levels increase in response to various types of DNA damage. Using a luciferase reporter-gene tagged with ElG1, a cell-based assay [developed by Kyungjae Myung, NHGRI, NIH] was used to measure the induction of ATAD5 in human embryonic kidney cells (HEK293T). So, increase in luciferase activity can be used to identify the compounds that cause genetic stress. In addition to genotoxicity, these cells were also used to test for cytotoxicity by measuring the protease activity within live cells.
Tox21 Assay Protocol Summary:
For cytotoxicity screening, 2,000 cells in 5 uL/well were dispensed into white, solid-bottom 1536-well plates using a Multidrop Combi (Thermo Scientific) dispenser. Following transfer of 23 nL compound or DMSO vehicle by a pin tool, the plates were incubated 15.5 hr at 37C and 5% CO2. 1 ul CellTiter-Fluor reagent (Promega, Madison, WI) was then added to each plate and following 30 min incubation at 37C, fluorescence intensity was quantified on a ViewLux CCD-based plate reader.
Regarding `O=CC=O`, the Potency result was “inactive”.

Take `O=[N+]([O-])c1cc(Cl)c(Cl)cc1Cl`: the Potency result was “inactive”.

With `CCCCCCCCCCCCN(C)C`, the Potency entry was “inactive”.

As for `CC(C)CCON=O`, the Potency result is “inactive”.

With `CC[N+]1(C)CCCC(OC(=O)C(O)(c2ccccc2)c2ccccc2)C1` (stereo not given), the Potency entry was “inactive”.

Take `CCOP(=O)(O)C(N)=O`: the Potency entry is “inactive”.

Turning to `CC(C)c1ccc(OP(=O)(Oc2ccc(C(C)C)cc2)Oc2ccc(C(C)C)cc2)cc1`, the Potency entry is “inactive”.

Take `COC1CC(=C(c2cccs2)c2cccs2)C[N+](C)(C)C1` (stereo not given): the Potency entry was “inactive”.

On to `C=C(Cl)Cl`, for which the Potency entry is “inactive”.

For `CN(C)C(=O)Nc1cccc(OC(=O)NC(C)(C)C)c1`, the Potency result was “inactive”.

`CCOC(=O)c1cncn1C(C)c1ccccc1` (stereo not given): the Potency result was “inactive”.

For the molecule `CCC(C)Cl` (stereo not given), the Potency entry is “inactive”.

Turning to `CC(C)OC(=O)Cc1ccccc1`, the Potency result is “inactive”.

Turning to `CCCCCCCCCCCCCCCl`, the Potency entry was “inactive”.

On to `Cc1nc2ccccc2c(=O)n1-c1ccccc1Cl`, for which the Potency entry was “inactive”.

With `CN(C)c1ccc(N=O)cc1`, the Potency is 61.3 µM (active) and 54.5 µM (active).

On to `O=C(Cl)OCCOCCOC(=O)Cl`, for which the Potency result is “inactive”.

Turning to `O=C(N[C@H]1CN2CCC1CC2)c1ccc2c(c1)OCCO2`, the Potency entry is “inactive”.

Turning to `COC(=O)C1(O)c2ccccc2-c2ccccc21`, the Potency result was “inactive”.

As for `CCCCC(CC)CO[N+](=O)[O-]` (stereo not given), the Potency result is “inactive”.

For the molecule `CCCC[P+](CC)(CCCC)CCCC` (tested in a mixture with another compound), the Potency entry is “inactive”.

Regarding `c1ccc2c(c1)-c1cccc3cccc-2c13`, the Potency result is “inactive”.

`NCCc1cc(O)c(O)cc1O`: the Potency result was “inactive”.

`C=CC(=O)OCC`: the Potency result was “inactive”.

As for `Cc1cnc(C2=NC(C)(C(C)C)C(=O)N2)c(C(=O)O)c1` (stereo not given), the Potency entry is “inactive”.

Consider `C1CCNCC1`, for which the Potency result is “inactive”.

Turning to `CCOc1cccc(C2(N3CCN(c4ccccc4)CC3)CCC(C)CC2)c1` (stereo not given), the Potency entry is “inactive”.

As for `Clc1ccccc1`, the Potency result was “inactive”.

For `C[Si](Cn1cncn1)(c1ccc(F)cc1)c1ccc(F)cc1`, the Potency result was “inactive”.

As to `ClCc1ccccc1Cl`, the Potency result was “inactive”.

Turning to `CC(C)(C)c1ccc(CCOc2ncnc3ccccc23)cc1`, the Potency entry is “inactive”.

In the case of `O=C(O)COc1cc(Cl)c(Cl)cc1Cl`, the Potency entry was “inactive”.

On to `O=C(Cc1ccccc1)c1ccccc1`, for which the Potency result was “inactive”.

`CCOC(=O)NC(O)C(Cl)(Cl)Cl` (stereo not given): the Potency entry was “inactive”.

As for `C=CCOCC1CO1` (stereo not given), the Potency entry was “inactive”.

Take `Cc1ncc(C[n+]2csc(CCO)c2C)c(N)n1`: the Potency result is “inactive”.

As to `C[CH2][Hg][S]c1ccccc1C(=O)O`, the Potency was 11.9 µM (active) and 27.3 µM (active).

As to `CC1(C)CC(=O)CC(C)(C)N1[O]`, the Potency entry is “inactive”.

As for `COC(=O)Cc1ccccc1`, the Potency result was “inactive”.

`Oc1cccc(Cl)c1`: the Potency entry is “inactive”.
